The first experiment concerns the target Rho-associated protein kinase 2 (Homo sapiens) (UniProt O75116). As to conditions: at 10 µM.
Rho-associated protein kinase 2 (Homo sapiens), sequence (O75116 whole entry, looked up): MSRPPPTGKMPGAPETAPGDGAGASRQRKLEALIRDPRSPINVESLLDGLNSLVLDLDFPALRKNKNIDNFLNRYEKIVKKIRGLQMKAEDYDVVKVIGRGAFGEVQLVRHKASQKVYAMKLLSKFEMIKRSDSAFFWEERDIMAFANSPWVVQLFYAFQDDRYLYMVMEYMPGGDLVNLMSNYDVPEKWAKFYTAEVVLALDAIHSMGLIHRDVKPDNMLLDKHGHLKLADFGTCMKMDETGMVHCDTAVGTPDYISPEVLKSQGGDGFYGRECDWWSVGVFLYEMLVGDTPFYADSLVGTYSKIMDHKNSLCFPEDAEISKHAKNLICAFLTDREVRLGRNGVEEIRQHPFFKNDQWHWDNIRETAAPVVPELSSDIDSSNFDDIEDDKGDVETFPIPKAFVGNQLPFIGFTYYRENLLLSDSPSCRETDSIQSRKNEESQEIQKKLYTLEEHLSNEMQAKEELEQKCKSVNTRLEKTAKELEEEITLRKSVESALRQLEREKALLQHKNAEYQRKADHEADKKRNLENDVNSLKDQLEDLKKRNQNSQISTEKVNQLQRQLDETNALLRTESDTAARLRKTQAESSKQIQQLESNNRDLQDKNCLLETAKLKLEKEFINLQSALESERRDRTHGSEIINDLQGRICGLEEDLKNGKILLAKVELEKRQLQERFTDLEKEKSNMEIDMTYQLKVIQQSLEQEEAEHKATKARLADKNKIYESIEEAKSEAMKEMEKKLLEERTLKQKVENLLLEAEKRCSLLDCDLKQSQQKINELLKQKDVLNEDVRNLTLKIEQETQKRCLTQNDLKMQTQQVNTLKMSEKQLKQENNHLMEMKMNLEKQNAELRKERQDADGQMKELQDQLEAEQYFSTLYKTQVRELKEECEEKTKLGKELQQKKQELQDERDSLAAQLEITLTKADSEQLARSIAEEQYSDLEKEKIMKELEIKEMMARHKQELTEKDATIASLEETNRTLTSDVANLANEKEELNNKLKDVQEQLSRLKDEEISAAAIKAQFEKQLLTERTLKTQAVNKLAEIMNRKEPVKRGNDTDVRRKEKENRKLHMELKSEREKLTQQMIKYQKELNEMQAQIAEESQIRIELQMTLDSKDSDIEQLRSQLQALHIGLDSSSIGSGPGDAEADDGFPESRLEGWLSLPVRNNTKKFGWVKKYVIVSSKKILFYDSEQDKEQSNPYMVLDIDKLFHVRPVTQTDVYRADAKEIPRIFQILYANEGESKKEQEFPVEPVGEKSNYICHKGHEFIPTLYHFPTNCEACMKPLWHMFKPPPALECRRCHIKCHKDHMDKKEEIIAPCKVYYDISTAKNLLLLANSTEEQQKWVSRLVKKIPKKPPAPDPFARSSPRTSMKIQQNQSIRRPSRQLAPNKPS
Consider `O=C(c1ccccc1)c1ccc(N2CCOCC2)cc1O`, for which the residual activity was 90%.
Take `Cc1cc(C)c(/C=C2\C(=O)Nc3ccccc32)[nH]1`: the residual activity came out at 80%.
Still for that read-out and setting: the same measure for `COc1ccc(COc2ccc(Cc3cnc(N)nc3N)cc2OC)cc1`: 78%; for `O=C1Nc2ccccc2/C1=C\c1c(Cl)[nH]c2ccccc12`: 81%; for `N#Cc1c(NC(=O)c2cccc3ccccc23)sc2c1CCCC2`: 99%.
For the compound `CC(C)N(CCC(=O)c1ccc2ccccc2c1)Cc1ccccc1`, the residual activity stood at 82%.
As for `O=c1cc(N2CCNCC2)oc2c(-c3ccccc3)cccc12`, the residual activity was found to be 80%.

A further experiment deals with Proto-oncogene tyrosine-protein kinase receptor Ret (Homo sapiens) (UniProt P07949). The conditions noted are these: at 1 µM.
Proto-oncogene tyrosine-protein kinase receptor Ret (Homo sapiens), sequence (P07949 whole entry): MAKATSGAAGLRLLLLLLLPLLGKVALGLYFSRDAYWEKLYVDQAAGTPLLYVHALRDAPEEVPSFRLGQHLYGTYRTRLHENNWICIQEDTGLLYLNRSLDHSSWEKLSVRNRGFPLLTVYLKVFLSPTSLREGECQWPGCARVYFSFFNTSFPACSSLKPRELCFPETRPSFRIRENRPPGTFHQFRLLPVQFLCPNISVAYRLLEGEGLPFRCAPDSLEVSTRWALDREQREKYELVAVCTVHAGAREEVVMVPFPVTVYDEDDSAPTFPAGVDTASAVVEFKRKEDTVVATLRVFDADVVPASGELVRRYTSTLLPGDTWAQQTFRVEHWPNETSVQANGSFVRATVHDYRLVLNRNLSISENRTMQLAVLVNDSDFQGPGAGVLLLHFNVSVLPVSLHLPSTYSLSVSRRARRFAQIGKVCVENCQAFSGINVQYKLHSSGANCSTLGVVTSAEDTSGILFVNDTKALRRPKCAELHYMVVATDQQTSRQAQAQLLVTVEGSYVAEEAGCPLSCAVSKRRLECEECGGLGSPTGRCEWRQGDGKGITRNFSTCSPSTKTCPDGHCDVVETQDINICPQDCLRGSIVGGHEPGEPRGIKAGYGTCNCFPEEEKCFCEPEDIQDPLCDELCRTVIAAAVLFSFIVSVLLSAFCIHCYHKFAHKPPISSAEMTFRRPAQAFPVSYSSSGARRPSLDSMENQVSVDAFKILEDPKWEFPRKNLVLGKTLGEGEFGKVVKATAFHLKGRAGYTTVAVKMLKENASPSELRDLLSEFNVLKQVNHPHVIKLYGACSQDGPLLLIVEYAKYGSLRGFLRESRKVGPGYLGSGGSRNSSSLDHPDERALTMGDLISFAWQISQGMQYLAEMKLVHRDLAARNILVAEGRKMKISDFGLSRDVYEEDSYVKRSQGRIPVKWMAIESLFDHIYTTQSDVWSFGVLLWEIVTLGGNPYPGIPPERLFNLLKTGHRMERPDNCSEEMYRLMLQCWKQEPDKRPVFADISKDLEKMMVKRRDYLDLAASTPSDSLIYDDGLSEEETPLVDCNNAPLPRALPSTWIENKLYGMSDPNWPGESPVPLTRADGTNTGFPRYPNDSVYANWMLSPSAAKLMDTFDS
Turning to `O=C(c1ccccc1)c1ccc(N2CCOCC2)cc1O`, the residual activity is 94%.
As for `O=C1NC(=O)C(c2cn(CCCn3ccnc3)c3ccccc23)=C1Nc1ccccc1`, the residual activity came to 102%.
Regarding `N#C/C(=C1/Nc2ccccc2S1)c1ccnc(NCCc2cccnc2)n1`, the residual activity turned out to be 63%.
Same read-out and setting: to `CN(C)S(=O)(=O)c1ccc2c(c1)/C(=C/c1cc3c([nH]1)CCCC3)C(=O)N2` belongs 22%; to `COc1ccc(-c2cnc3c(-c4ccsc4)cnn3c2)cc1`, 89%.
Still for that read-out and setting: to `COc1cc2c(cc1OC)-c1n[nH]c(Nc3cccc(F)c3)c1C2` belongs 64%; to `O=C(O)/C=C/c1cc(Br)c(Br)c(Br)c1Br`, 103%.
For the compound `O=C(Nc1ccc(Cl)cc1)c1ccccc1NCc1ccncc1`, the residual activity turned out to be 53%.
For `O=C1NC(=O)C(c2cn(CCCO)c3ncccc23)=C1c1cnccn1`, the residual activity turned out to be 82%.
On to `CCN(CC)CCNC(=O)c1c(C)[nH]c(/C=C2\C(=O)Nc3ccc(Cl)cc32)c1C`, for which the residual activity is -1%.
On to `O=C1NC(=O)C(c2c[nH]c3ccccc23)=C1c1c[nH]c2ccccc12`, for which the residual activity came out at 79%.
For `O=C(Nc1nc2ccccc2n1CCN1CCOCC1)c1cccc([N+](=O)[O-])c1`, the residual activity stood at 88%.
On the same count and under the same terms, the same measure for `COc1ccc2c(c1)c(C1=C(c3c[nH]c4ccccc34)C(=O)NC1=O)cn2CCCN(C)C`: 75%.
Turning to `CCOC(=O)c1c(C)[nH]c(/C=C2\C(=O)Nc3ccccc32)c1C`, the residual activity was 24%.
As for `CCCCc1c(-c2ccc(OC)cc2)[nH]c2nccnc12`, the residual activity was determined as 45%.
`COc1cc2nccc(Oc3ccc(NC(=O)Nc4cc(C)on4)c(Cl)c3)c2cc1OC`: the residual activity is 0%.
In the case of `O=C1Cc2c([nH]c3ccc([N+](=O)[O-])cc23)-c2ccccc2N1`, the residual activity is 103%.
`Fc1ccc(-c2nc3n(c2-c2ccncc2)CCS3)cc1`: the residual activity was determined as 98%.

The target is the same in the next experiment. As to conditions: at 10 µM.
In the case of `O=C(c1ccccc1)c1ccc(N2CCOCC2)cc1O`, the residual activity came to 100%.
As to `O=C1NC(=O)C(c2cn(CCCn3ccnc3)c3ccccc23)=C1Nc1ccccc1`, the residual activity was 70%.
Take `N#C/C(=C1/Nc2ccccc2S1)c1ccnc(NCCc2cccnc2)n1`: the residual activity was 47%.
For `CN(C)S(=O)(=O)c1ccc2c(c1)/C(=C/c1cc3c([nH]1)CCCC3)C(=O)N2`, the residual activity turned out to be 37%.
Still for that read-out and setting: the same measure for `COc1ccc(-c2cnc3c(-c4ccsc4)cnn3c2)cc1`: 99%; for `COc1cc2c(cc1OC)-c1n[nH]c(Nc3cccc(F)c3)c1C2`: 19%.
With `O=C(O)/C=C/c1cc(Br)c(Br)c(Br)c1Br`, the residual activity stood at 103%.
On the same count and under the same terms, to `O=C(Nc1ccc(Cl)cc1)c1ccccc1NCc1ccncc1` belongs 6%.
On the same count and under the same terms, the same measure for `O=C1NC(=O)C(c2cn(CCCO)c3ncccc23)=C1c1cnccn1`: 81%; for `CCN(CC)CCNC(=O)c1c(C)[nH]c(/C=C2\C(=O)Nc3ccc(Cl)cc32)c1C`: -1%; for `O=C1Cc2c([nH]c3ccc(Br)cc23)-c2ccccc2N1`: 72%.
As to `O=C1NC(=O)C(c2c[nH]c3ccccc23)=C1c1c[nH]c2ccccc12`, the residual activity came to 28%.
As to `O=C(Nc1nc2ccccc2n1CCN1CCOCC1)c1cccc([N+](=O)[O-])c1`, the residual activity came out at 101%.
Consider `COc1ccc2c(c1)c(C1=C(c3c[nH]c4ccccc34)C(=O)NC1=O)cn2CCCN(C)C`, for which the residual activity was 45%.
In the case of `O=S(=O)(NCCNC/C=C/c1ccc(Br)cc1)c1cccc2cnccc12`, the residual activity worked out at 82%.
In the case of `CCOC(=O)c1c(C)[nH]c(/C=C2\C(=O)Nc3ccccc32)c1C`, the residual activity was 14%.
`O=c1c(-c2ccc(F)cc2)c(-c2ccncc2)[nH]n1-c1ccc(Cl)cc1`: the residual activity was 55%.
`CCCCc1c(-c2ccc(OC)cc2)[nH]c2nccnc12`: the residual activity was 63%.
Regarding `COc1cc2nccc(Oc3ccc(NC(=O)Nc4cc(C)on4)c(Cl)c3)c2cc1OC`, the residual activity is -1%.
Turning to `O=C1Cc2c([nH]c3ccc([N+](=O)[O-])cc23)-c2ccccc2N1`, the residual activity was found to be 79%.
Consider `Fc1ccc(-c2nc3n(c2-c2ccncc2)CCS3)cc1`, for which the residual activity is 83%.

For the next experiment, the target named is Macrophage-stimulating protein receptor (Homo sapiens) (UniProt Q04912). The conditions noted are these: at 1 µM.
Macrophage-stimulating protein receptor (Homo sapiens), sequence (Q04912 25-304 limits assumed): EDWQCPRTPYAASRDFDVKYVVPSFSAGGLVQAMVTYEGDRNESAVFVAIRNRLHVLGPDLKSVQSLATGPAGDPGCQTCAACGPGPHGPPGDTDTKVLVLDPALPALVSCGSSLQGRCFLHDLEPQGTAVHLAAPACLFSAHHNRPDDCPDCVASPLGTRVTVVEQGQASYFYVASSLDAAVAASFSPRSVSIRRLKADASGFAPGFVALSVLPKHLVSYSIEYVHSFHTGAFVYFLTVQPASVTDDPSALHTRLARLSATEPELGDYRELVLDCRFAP
Macrophage-stimulating protein receptor (Homo sapiens), sequence (Q04912 310-1400 limits assumed): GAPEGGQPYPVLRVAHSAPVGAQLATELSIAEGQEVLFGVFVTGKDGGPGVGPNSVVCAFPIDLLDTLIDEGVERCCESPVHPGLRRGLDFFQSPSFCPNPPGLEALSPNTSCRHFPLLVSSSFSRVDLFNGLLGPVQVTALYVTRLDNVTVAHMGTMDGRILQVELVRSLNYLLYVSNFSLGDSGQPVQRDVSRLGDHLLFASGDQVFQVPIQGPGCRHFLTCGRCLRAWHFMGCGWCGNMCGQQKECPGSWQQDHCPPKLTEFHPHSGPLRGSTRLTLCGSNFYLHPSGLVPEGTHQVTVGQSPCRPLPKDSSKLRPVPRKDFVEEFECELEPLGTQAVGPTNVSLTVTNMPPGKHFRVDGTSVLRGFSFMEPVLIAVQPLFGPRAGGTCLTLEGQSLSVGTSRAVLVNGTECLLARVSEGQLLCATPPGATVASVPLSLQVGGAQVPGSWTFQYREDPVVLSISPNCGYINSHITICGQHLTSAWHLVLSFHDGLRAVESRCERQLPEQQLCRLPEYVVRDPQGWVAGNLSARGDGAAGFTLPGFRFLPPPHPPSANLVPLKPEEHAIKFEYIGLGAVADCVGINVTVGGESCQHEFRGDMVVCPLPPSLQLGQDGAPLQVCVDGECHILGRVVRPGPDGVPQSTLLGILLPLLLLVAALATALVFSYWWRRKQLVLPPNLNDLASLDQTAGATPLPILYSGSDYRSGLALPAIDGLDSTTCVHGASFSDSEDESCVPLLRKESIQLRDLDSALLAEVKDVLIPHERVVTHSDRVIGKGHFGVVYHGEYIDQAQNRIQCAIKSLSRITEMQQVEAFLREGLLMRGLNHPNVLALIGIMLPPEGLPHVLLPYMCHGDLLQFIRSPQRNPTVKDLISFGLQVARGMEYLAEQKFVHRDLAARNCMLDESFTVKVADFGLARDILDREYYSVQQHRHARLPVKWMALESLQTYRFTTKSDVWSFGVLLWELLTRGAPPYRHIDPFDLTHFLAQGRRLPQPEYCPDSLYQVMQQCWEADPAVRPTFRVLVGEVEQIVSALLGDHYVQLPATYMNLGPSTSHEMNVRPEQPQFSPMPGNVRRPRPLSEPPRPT
Turning to `O=C(c1ccccc1)c1ccc(N2CCOCC2)cc1O`, the residual activity is 90%.
Regarding `N#C/C(=C1/Nc2ccccc2S1)c1ccnc(NCCc2cccnc2)n1`, the residual activity was determined as 84%.
With `CN(C)S(=O)(=O)c1ccc2c(c1)/C(=C/c1cc3c([nH]1)CCCC3)C(=O)N2`, the residual activity was 64%.
Take `O=C1Nc2ccccc2/C1=C\c1c(Cl)[nH]c2ccccc12`: the residual activity amounted to 86%.
Still for that read-out and setting: the same measure for `O=C(O)/C=C/c1cc(Br)c(Br)c(Br)c1Br`: 56%; for `O=C1NC(=O)C(c2cn(CCCO)c3ncccc23)=C1c1cnccn1`: 66%; for `O=C1Cc2c([nH]c3ccc(Br)cc23)-c2ccccc2N1`: 72%.
The same measure, in the same setting: the same measure for `N#Cc1c(NC(=O)c2cccc3ccccc23)sc2c1CCCC2`: 74%.
As for `COc1ccc2c(c1)c(C1=C(c3c[nH]c4ccccc34)C(=O)NC1=O)cn2CCCN(C)C`, the residual activity amounted to 77%.
Still for that read-out and setting: the same measure for `O=c1c(-c2ccc(F)cc2)c(-c2ccncc2)[nH]n1-c1ccc(Cl)cc1`: 78%; for `NC(=O)c1ccc(-c2nc(-c3ccc4c(c3)OCCO4)c(-c3ccccn3)[nH]2)cc1`: 94%.
Regarding `O=c1cc(N2CCNCC2)oc2c(-c3ccccc3)cccc12`, the residual activity worked out at 76%.
Regarding `CCCCc1c(-c2ccc(OC)cc2)[nH]c2nccnc12`, the residual activity was determined as 85%.
The same measure, in the same setting: the same measure for `COc1cc2nccc(Oc3ccc(NC(=O)Nc4cc(C)on4)c(Cl)c3)c2cc1OC`: 31%; for `O=C1Cc2c([nH]c3ccc([N+](=O)[O-])cc23)-c2ccccc2N1`: 100%.

The values are drawn from ChEMBL document CHEMBL2218924, “A broad activity screen in support of a chemogenomic map for kinase signalling research and drug discovery” (Biochem J, 2013).
